# Test results from the supplement of paper PMC10127200.
# Where a name gives a salt, the structure may show the parent alone.
# Key:
# Assay in all cases: Euclidean distance of Cell Painting phenotypic profile (signed KS, 77 features) to DMSO centroid (dimensionless distance); 5 or 10 uM (library dependent); higher = stronger phenotypic change vs DMSO (phenoactivity)
# Conditions in all cases: 48 h
# 786-O = system: 786-O
# Method in brief: (§1)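 Harmony extracted 77 features from 20X confocal images (9 fields/well) of stained cells, scoring each as a signed Kolmogorov-Smirnov statistic against same-plate vehicle wells. The cells, five cancer lines and a healthy fibroblast line, had received library compounds for 48 h at 10 or 5 uM depending on library, with 0.1% DMSO final. Phenoactivity is the Euclidean distance from each plate-position-corrected, correlation-weighted, top-dose replicate-averaged profile to the median vehicle profile.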
# A549 = system: A549
# Method in brief: as §1
# DU145 = system: DU145
# Method in brief: as §1
# FB = system: FB
# Method in brief: as §1
# HEPG2 = system: HEPG2
# Method in brief: as §1
# OVCAR4 = system: OVCAR4
# Method in brief: as §1
Structure (SMILES),Euclidean distance (786-O),Euclidean distance (A549),Euclidean distance (DU145),Euclidean distance (FB),Euclidean distance (HEPG2),Euclidean distance (OVCAR4)
CCCC(=O)O[C@]1(C(=O)CCl)[C@H](C)C[C@@H]2[C@@H]3CCC4=CC(=O)C=C[C@]4(C)[C@]3(F)C(=O)C[C@@]21C [clobetasone butyrate],1.53,2.42,3.28,1.92,1.73,2.23
CC1=CC[C@@](O)(C(C)C)CC1 [Terpinen-4-ol],0.644,0.999,0.827,0.873,0.873,0.882
Cc1nc(Nc2ncc(C(=O)Nc3c(C)cccc3Cl)s2)cc(N2CCN(CCO)CC2)n1 [Dasatinib],3.15,3.53,4.42,3.41,2.2,3.92
Cc1c(Cl)cccc1Nc1ncccc1C(=O)O [Clonixin],0.846,1.1,1.6,1.11,0.606,0.98
CN(C)CCC(c1ccc(Cl)cc1)c1ccccn1 (stereo unspecified) [Chlorpheniramine Maleate],1.37,0.807,1.01,1.23,1.4,1.15
CCCC(C(=O)OCCN(CC)CC)(c1ccccc1)c1ccccc1 [Proadifen HCl],1.14,1.1,2.58,1.59,1.89,1.13
C[C@]12CCCN1CC1=NNC(=O)c3cc(F)cc4[nH]c2c1c34 [Pamiparib (BGB-290)],1.52,1.68,1.44,1.48,2.36,1.71
COc1cc2c(cc1Cc1cccc(Cl)c1F)c(=O)c(C(=O)O)cn2[C@H](CO)C(C)C [Elvitegravir (GS-9137. JTK-303)],1.44,2.36,1.33,0.872,0.582,1.76
C[C@](N)(Cc1ccc(O)c(O)c1)C(=O)O [Methyldopa],1.49,0.734,1.09,0.909,0.55,0.729
O=C1c2ccc(Nc3ccc(F)cc3F)cc2CCc2ccc(OC[C@H](O)CO)cc21 [Skepinone-L],1.06,1.85,1.78,2.05,0.828,1.31
O=C(CO)[C@@H](O)[C@H](O)[C@H](O)CO [Fructose],1.08,0.996,0.637,0.813,0.424,1.17
CC(=O)[C@H]1CC[C@H]2[C@@H]3C[C@H](C)C4=CC(=O)CC[C@]4(C)[C@H]3[C@@H](O)C[C@]12C [Medrysone],1.22,1.8,1.96,1.72,0.963,1.81
O=C(O)c1ccccn1 [Picolinic acid (PCL 016)],0.642,0.409,2.15,0.847,0.761,0.799
COc1c(C)c2c(c(O)c1C/C=C(\C)CCC(=O)O)C(=O)OC2 [Mycophenolic acid],2.65,3.38,1.88,3.04,2.74,3.28
COc1cccc2c1C(=O)c1c(O)c3c(c(O)c1C2=O)C[C@@](O)(C(C)=O)C[C@@H]3O[C@H]1C[C@H](N)[C@H](O)[C@H](C)O1 [Daunorubicin HCl],5.05,5.5,5.6,4.91,4.88,5.41
COCCc1ccc(OCC(O)CNC(C)C)cc1 (stereo unspecified) [Metoprolol Tartrate],0.573,0.762,0.69,0.67,0.507,0.885
O=C(O)CCc1ccc(NCc2cccc(Oc3ccccc3)c2)cc1,1.31,1.43,1.69,1.47,1.25,1.53
CN1CCOC(c2ccccc2)c2ccccc2C1 (stereo unspecified) [Nefopam HCl],1.21,0.668,0.813,1.07,0.77,1.29
CN(C)C(=O)C(CCN1CCC(O)(c2ccc(Cl)cc2)CC1)(c1ccccc1)c1ccccc1 [Loperamide HCl],1.64,2.14,1.81,1.85,2.35,1.42
Cc1ncc(-c2ccnc(Nc3ccc(S(C)(=O)=O)cc3)n2)n1C(C)C,2.6,3.78,3.05,3.19,3.09,3.43
COc1ccc(NC(=O)c2ccc(C(=N)N(C)C)cc2)c(C(=O)Nc2ccc(Cl)cn2)c1 [Betrixaban],1.22,0.664,0.647,0.875,0.841,0.904
CS(=O)(=O)c1ccc(C(=O)Nc2ccc(Cl)c(-c3ccccn3)c2)c(Cl)c1 [Vismodegib (GDC-0449)],1.82,1.01,0.671,1,0.631,0.924
COc1ccc(Cn2ccc3ccc(C(=O)NO)cc32)cc1,1.83,1.18,1.25,2.16,1.5,0.415

Structure (SMILES),Euclidean distance (786-O),Euclidean distance (A549),Euclidean distance (DU145),Euclidean distance (FB),Euclidean distance (HEPG2),Euclidean distance (OVCAR4)
NC1(c2ccc(-c3nc4ccn5c(=O)[nH]nc5c4cc3-c3ccccc3)cc2)CCC1,3.5,2.58,2.67,3.61,2.59,2.07
COc1ccc([C@H]2CNC(=O)C2)cc1OC1CCCC1 [S- (+)-Rolipram],1.12,1.46,1,0.792,1.24,1.49
C[n+]1cc2c3c(ccc2c2ccc4cc5c(cc4c21)OCO5)OCO3 [Sanguinarine chloride],5.34,5,7.6,6.48,4.82,5.76
Nc1nc(F)nc2c1ncn2[C@@H]1O[C@H](CO)[C@@H](O)[C@@H]1O [Fludarabine],1.67,1.6,1.17,1.81,1.21,1.63
c1cncc(CN2CCC(n3ncc4c(N5CCOCC5)nc(-c5ccc6[nH]ccc6c5)nc43)CC2)c1,4.57,4.67,4.08,4.59,3.78,3.57
Cc1cnc(C(=O)NCCc2ccc(S(=O)(=O)NC(=O)NC3CCCCC3)cc2)cn1 [Glipizide],1.39,1.31,0.684,1.1,1.74,1.36
CC1OC2(CS1)CN1CCC2CC1 (stereo unspecified) [Cevimeline],1.52,1.3,0.896,1.55,0.72,1.48
Cc1cccc(-c2[nH]ncc2-c2ccc3ncccc3n2)n1,0.773,0.733,0.91,1.15,0.71,0.807
Nc1ccc(/N=N/c2ccccc2)c(N)n1 [Phenazopyridine HCl],1.22,0.654,0.961,1.04,1.07,0.739
CN(C)Cc1ccc(S(=O)(=O)n2ccc(/C=C/C(=O)NO)c2)cc1 [Resminostat],2.67,2.99,2.58,3.52,2.9,2.81
COC1=CC(=O)C[C@@H](C)[C@]12Oc1c(Cl)c(OC)cc(OC)c1C2=O [Griseofulvin],0.605,0.678,0.803,1.48,0.745,0.81
Nc1ccc(S(=O)(=O)NC(=O)c2ccccc2)cc1 [Sulfabenzamide],0.937,0.388,0.77,0.837,0.665,1.75
CN1CCN(CC/C=C2/c3ccccc3Sc3ccc(S(=O)(=O)N(C)C)cc32)CC1 [Thiothixene],2.81,2.33,2.21,2.69,3.3,2.03
CC/C(=C(\c1ccc(O)cc1)c1ccc(OCCNC)cc1)c1ccccc1 [Endoxifen HCl],4.21,3.39,2.59,3.3,4.86,3.32
CN[C@@H]1[C@H](O)[C@H](NC)[C@H]2O[C@@]3(O)C(=O)C[C@@H](C)O[C@H]3O[C@@H]2[C@H]1O [Spectinomycin HCl],0.726,0.814,1.28,1.21,0.977,1.02
O=C(Nc1ccc([N+](=O)[O-])cc1Cl)c1cc(Cl)ccc1O [Niclosamide],2.27,2.95,2.1,3.12,0.819,2.45
CC1=C(C(=O)Nc2cc3cn[nH]c3cc2F)C(c2ccc(C(F)(F)F)cc2)CC(=O)N1 (stereo unspecified),2.35,1.68,2.39,2.35,0.954,2.51
C#Cc1cccc(Nc2ncnc3cc(OC)c(OCCCCCCC(=O)NO)cc23)c1,3.46,4.62,2.02,3.43,1.85,1.93
O=C1c2c(O)cccc2C([C@@H]2O[C@H](CO)[C@@H](O)[C@H](O)[C@H]2O)c2cc(CO)cc(O)c21 (stereo partly specified) [Aloin],1.2,0.555,0.756,0.842,0.479,0.881
Cc1coc2c1C(=O)C(=O)c1c-2ccc2c(C)cccc12 [Tanshinone I],1.41,0.593,1.07,1.35,1.25,1.18
CC(C)(CO)c1cc2cc(NC(=O)C3(c4ccc5c(c4)OC(F)(F)O5)CC3)c(F)cc2n1C[C@@H](O)CO,1.47,1.89,1.24,2.93,0.904,2.17
COc1cc2nc(N3CCN(C(=O)c4ccco4)CC3)nc(N)c2cc1OC [Prazosin HCl],0.833,0.676,0.97,0.552,0.382,0.59
Cc1cc(NS(=O)(=O)c2ccc(N)cc2)no1 [Sulfamethoxazole sodium],1.09,0.64,1.01,0.902,0.561,1.28
